Assay outcomes (PubChem BioAssay)
Gli-Sufu block: antagonists of Gli-Sufu signaling; Sufu-KO-LIGHT fibroblasts, Gli luciferase reporter luminescence; inhibition, % at 5 µM; 340,000 tested, 0.74% active;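 active = inhibition above about 55%, limit read from the data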;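 note: 0% = DMSO-treated cells and 100% = wells with medium but no cells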
GalR3 antag: human GalR3 antagonism | 360,000 tested, 0.44% active | O60755 | inhibition, % at 3 µM | HEK293 GalR3-CNG cAMP membrane potential fluorescence; galR3 body fused to GalR1 C-terminus;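 active = inhibition above the screen-wide average plus 3 SD, cut at about 13% in these data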;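 note: forskolin and galanin both at EC90 stimulate the cells; cAMP rise reported by CNG channel membrane potential dye signal; 0% = forskolin plus galanin with DMSO and 100% = forskolin alone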
Target sequence (O60755 1-299 limits assumed): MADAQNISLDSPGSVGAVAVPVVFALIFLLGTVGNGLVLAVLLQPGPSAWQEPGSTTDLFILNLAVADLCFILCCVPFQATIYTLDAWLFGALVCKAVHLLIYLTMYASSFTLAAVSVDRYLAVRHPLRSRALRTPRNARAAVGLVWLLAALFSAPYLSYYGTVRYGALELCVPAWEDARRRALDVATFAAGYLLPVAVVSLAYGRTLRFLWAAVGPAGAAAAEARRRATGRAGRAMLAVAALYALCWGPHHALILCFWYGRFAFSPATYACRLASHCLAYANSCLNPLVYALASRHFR
aDG glyco up: alpha-DG glycosylation activation; Pro5-aDG cells, alpha-DG glycosylation AlphaScreen (IIH6); 0% Pro5, 100% B10-LARGE cell signal; activation, % at 10 µM; 360,000 tested, 0.22% active;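 active = activation of at least 8% versus controls, or a plate z-score of at least 8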;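 note: Pro5 are CHO cells carrying HIG-tagged alpha-DG that lacks glycosylation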
COUP-TFII inh: inhibitors of human COUP-TFII (NR2F2). inhibition, % at 8.6 µM. 370,000 tested, 0.7% active. P24468. HEK293T NGFI-A luciferase reporter, luminescence;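 active = inhibition above a per-plate cutoff, mean inhibition of test wells between control levels plus 3 SD, cut at about 38% in these data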;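 note: cells cotransfected with COUP-TFII expression vector driving the NGFI-A reporter; 0% = median of COUP-TF2 test wells and 100% = reporter-only cells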
Env fusion inh: inhibitors of HIV Env-mediated cell fusion; HeLa-JRFL Env/CEM21 cell fusion, luciferase; inhibition, % at 12.3 µM; 360,000 tested, 1.1% active; AID 651610;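 active = mean replicate inhibition score of at least 50 and every replicate individually at or above 50; inconclusive = only one of the two criteria met; inactive = mean below 50 and not all replicates reaching 50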;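 note: 0% = plate neutral controls and 100% = maraviroc near 300 nM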
Gli-Sufu confirm: Gli-SUFU antagonism confirmation, single concentration; shares compounds with Gli-Sufu block; Sufu-KO-LIGHT cells, Gli luciferase reporter, luminescence; inhibition, % at 5 µM; 2,500 tested, 40% active; AID 602428;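 active = mean inhibition at 5 µM reaching about 45%, limit read from the data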;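 note: plate controls were DMSO-treated cells for no effect and wells lacking cells for full effect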
SufuKO cytotox: cytotoxicity counter-screen for Gli-SUFU antagonists | shares compounds with Gli-Sufu block | Sufu-KO-LIGHT cells cytotoxicity, ATP luminescence | cytotoxicity, % at 5 µM | 2,500 tested, 32% active | AID 651994;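 active = mean cytotoxicity at 5 µM above about 25%, limit read from the data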;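 note: cells exposed to compound overnight for roughly 16 to 18 hours; plate controls were DMSO wells with cells for no effect and medium without cells for full effect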
Wnt3a cs: Wnt3a reporter inhibition counter-screen; shares compounds with Gli-Sufu block; Wnt-LIGHT cells, Wnt3a-driven luciferase reporter, luminescence; inhibition, % at 6.25 µM; 2,500 tested, 20% active; AID 651995;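 active = mean inhibition above about 25%, limit read from the data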
GalR3 antag conf: confirmation of human galanin receptor 3 antagonists | shares compounds with GalR3 antag | HEK293 GalR3 CNG cAMP biosensor, membrane potential fluorescence; galR3 fused to GalR1 carboxy tail; challenged with forskolin and galanin at EC90 | inhibition, % at 3 µM | 1,600 tested, 59% active;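 active = inhibition above the primary screen's cutoff, the mean inhibition of all screened compounds plus 3 SD, cut at about 13% in these data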;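 note: 0% = forskolin plus galanin and 100% = forskolin alone with DMSO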
HEK-CNG parental: parental cell agonism counter-screen for GalR3 antagonists. shares compounds with GalR3 antag. HEK293-CNG parental cells, cAMP membrane potential fluorescence; normalised: DMSO wells 0%, forskolin wells 100%. activation, % at 3 µM. 1,600 tested, 10% active. AID 652268; in the data active = activation above about 1.3%
Numbers without * were called inactive; ? = inconclusive; . = no result given; [ ] = remark or other dose. Shown are actives, neighbours in structure and some others; about 2.1% of the full set was active somewhere.

SMILES	Gli-Sufu block	GalR3 antag	aDG glyco up	COUP-TFII inh	Env fusion inh	Gli-Sufu confirm	SufuKO cytotox	Wnt3a cs	others
Cc1ncc(CN2CCCC(C(=O)c3ccc(C(C)(C)C)cc3)C2)s1 (stereo not given)	53	-4	3	19	45	14	24	-90
CN1c2ccc(Br)cc2[C@H]2NCC[C@H]2[C@H]1CO	.	.	.	8	.	.	.	.
CC(C)c1ccc(NC(=O)CCNC(=O)N2C[C@H]3C[C@@H](C2)c2cccc(=O)n2C3)cc1	-2	-4	0	-10	.	.	.	.
OC(c1ccccc1)(c1ccc(Cl)cc1)C1CN2CCC1CC2 (stereo not given)	58*	-3	0	5	-37	27	22	-44
CC(=O)N1c2ccccc2C(c2ccccc2)=NCC1C(=O)NCc1ccccc1 (stereo not given)	.	.	.	-18	.	.	.	.
CCOC(=O)c1cc2c(cn1)[C@@H](CCO)NC2	-20	-4	0	-6	-18	.	.	.
COc1ccccc1-n1c(-c2ccccc2Cl)nc2ccccc2c1=O	4	-5	0	14	-89	.	.	.
CC(C)(C)c1cc([N+](=O)[O-])cc(C(C)(C)C)c1O	51	90*	.	21	58*	77*	42*	72*	GalR3 antag conf=102*;HEK-CNG parental=1
C[C@@H]1CN([C@@H](C)CO)C(=O)CCCn2cc(nn2)CO[C@@H]1CN(C)C(=O)Oc1ccc2ccccc2c1	.	.	.	.	-26[16.7 µM]	.	.	.
CCOP(=O)(OCC)C(O)c1cccc([N+](=O)[O-])c1 (stereo not given)	58*	-5	0	7	1	12	25*	-34
CCOc1cccc(N2C(=O)/C(=C/c3ccco3)C(=O)NC2=S)c1	55*	-8	0	-15	6	12	0	5
CC(=O)NC(Cc1ccc(N(CCCl)CCCl)cc1)C(=O)NCC(=O)NCC(=O)O (stereo not given)	53	-2	0	7	-2	19	4	-2
CCOP(=O)(CCP(=O)(OCC)OCC)OCC.C[CH2][Sn]([Cl])([Cl])[CH2]C	63*	11	0	21	-9	63*	14	-25
COc1cccc(C2(O)CCN(Cc3ccncc3)CC2)c1	4	-4	0	-16	12	.	.	.
S=P(N1CCCCCC1)(N1CC1)N1CC1	4	-5	0	3	-12	.	.	.
CC1=CC2OC3CC4OC(=O)C=CC=CC(=O)OCCC(C)C(O)C(=O)OCC2(CC1O)C4(C)C31CO1 (stereo not given)	88*	.	0	.	.	96*	82*	104*
Cc1c(N=Cc2c(O)n(Cc3ccc(F)cc3)c(=O)[nH]c2=O)c(=O)n(-c2ccccc2)n1C	63*	10	0	-13	-3	23	4	-26
CCOc1ccc(-c2cc(C)[n+](CCO)c(-c3ccc(OCC)cc3)c2)cc1	64*	-3	0	8	4	60*	34*	-47
CSc1ncc(Cl)c(C(=O)O)n1	54	-3	0	1	.	34	-4	11
O=c1[nH]c(=S)n(Cc2ccc(F)cc2)c(O)c1C=NCc1cccnc1	72*	-7	0	1	5	22	-5	-14
CCC1(OC(=O)CN)C(=O)OCc2c1cc1n(c2=O)Cc2cc3ccccc3nc2-1 (stereo not given)	82*	.	0	.	.	59*	59*	-83
O=C(NN=Cc1ccc(N(CCCl)CCCl)cc1)c1cc(=O)[nH]c(=O)[nH]1	4	3	0	-3	?	.	.	.
O=C(N/N=C/c1c(O)n(Cc2ccccc2)c(=O)[nH]c1=O)c1ccccc1O	-14	0	0	4	24	.	.	.
COc1ccc(S(=O)(=O)N2Cc3ccccc3-n3nncc3C2)cc1	.	-4	0	10	34	.	.	.
C1=C(c2c[nH]c3ccccc23)CCN(Cc2ccccc2)C1	55*	-7	0	37	7	20	20	-50
SMILES	Gli-Sufu block	GalR3 antag	aDG glyco up	COUP-TFII inh	Env fusion inh	Gli-Sufu confirm	SufuKO cytotox	Wnt3a cs	others
C[n+]1c(-c2ccccc2)sc2ccccc21	0	-4	0	15	8	.	.	.
COc1ccc(CN2Cc3cc(N4CCOCC4)ccc3-n3nncc3C2)cc1	.	1	0	-17	0	.	.	.
CC[C@H](C(N)=O)N1CCCC1=O	.	.	.	-14	.	.	.	.
O=[N+]([O-])c1c(Cl)c(Cl)c(Cl)c(Cl)c1Cl	6	-3	0	8	0	.	.	.
CC(C)(C)C(=O)Nc1ccc(S(=O)(=O)N2CC3CC(C2)c2cccc(=O)n2C3)cc1 (stereo not given)	-1	-4	0	-25	-13	.	.	.
CN(C)c1ccc(/C=C/C=C/c2sc3ccccc3[n+]2C)cc1	82*	6	3	28	?	84*	40*	48*
C/C(=N\Nc1cccc2ccccc12)c1c(O)n(Cc2ccccc2)c(=O)[nH]c1=O	57*	-4	0	-4	.	18	12	-7
CC(C)[N+](C)(CCC(C(N)=O)(c1ccccc1)c1ccccc1)C(C)C	18	.	0	-7	29	.	.	.
O=C1CC[C@@]2(O)[C@H]3Cc4ccc(O)c5c4[C@@]2(CCN3CC2CC2)C1O5 (stereo not given in full)	.	3	.	-8	.	.	.	.
N/C(=N\N=C\c1ccc(O)cc1O)N[N+](=O)[O-]	55*	-3	0	9	-7	14	15	42*
